# Laboratory results reported in PMC7862700, “An all-to-all approach to the identification of sequence-specific readers for epigenetic DNA modifications on cytosine”.
# Key:
# Assay in all cases: DAPPL (digital affinity profiling via proximity ligation, sequencing); 10 mM Tris-HCl pH 7.5, 50 mM NaCl, 1 mM DTT, 4% glycerol, room temperature, 30 min; GST-TFs on glutathione beads, 16-mer random dsDNA library, 0.1% formaldehyde crosslink after washing; high values mean tight binding
# FLI1 = target: T1, FLI1 (Homo sapiens, UniProt Q01543 1-452); settings: protein: recombinant; tags: N-terminal GST; dsDNA, one strand shown
# T1 sequence: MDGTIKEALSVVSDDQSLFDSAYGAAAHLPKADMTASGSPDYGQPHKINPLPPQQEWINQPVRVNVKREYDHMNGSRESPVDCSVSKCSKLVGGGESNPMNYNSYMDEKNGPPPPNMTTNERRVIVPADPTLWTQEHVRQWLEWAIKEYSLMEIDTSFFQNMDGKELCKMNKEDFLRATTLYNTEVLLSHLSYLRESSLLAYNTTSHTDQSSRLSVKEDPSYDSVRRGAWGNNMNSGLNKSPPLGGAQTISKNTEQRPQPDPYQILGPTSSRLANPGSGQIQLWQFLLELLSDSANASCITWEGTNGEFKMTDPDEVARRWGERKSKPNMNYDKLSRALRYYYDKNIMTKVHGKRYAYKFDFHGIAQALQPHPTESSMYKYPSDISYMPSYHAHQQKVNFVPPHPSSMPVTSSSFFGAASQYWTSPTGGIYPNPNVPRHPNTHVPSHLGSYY
# Summary of the method: (§1)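 In yeast, human transcription factors were expressed with a GST fusion, then pulled down on glutathione beads and given DNA barcodes. Pooled with a tag-only sample, they were exposed to 200 nmole of a 16-mer random double-stranded DNA library (Tris/NaCl/DTT/glycerol buffer, room temperature, 30 min), washed, crosslinked with 0.1% formaldehyde, proximity-ligated using BsaI/T4 ligase for 1 h at 37 °C, PCR-amplified and read on an Illumina NextSeq500. Each hexamer's frequency of reads for a factor, divided by the matching frequency for the tag-only sample, gives the binding signal.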
# ELK1 = target: T2, ELK1 (Homo sapiens, UniProt P19419 1-428); settings: protein: recombinant; tags: N-terminal GST; dsDNA, one strand shown
# T2 sequence: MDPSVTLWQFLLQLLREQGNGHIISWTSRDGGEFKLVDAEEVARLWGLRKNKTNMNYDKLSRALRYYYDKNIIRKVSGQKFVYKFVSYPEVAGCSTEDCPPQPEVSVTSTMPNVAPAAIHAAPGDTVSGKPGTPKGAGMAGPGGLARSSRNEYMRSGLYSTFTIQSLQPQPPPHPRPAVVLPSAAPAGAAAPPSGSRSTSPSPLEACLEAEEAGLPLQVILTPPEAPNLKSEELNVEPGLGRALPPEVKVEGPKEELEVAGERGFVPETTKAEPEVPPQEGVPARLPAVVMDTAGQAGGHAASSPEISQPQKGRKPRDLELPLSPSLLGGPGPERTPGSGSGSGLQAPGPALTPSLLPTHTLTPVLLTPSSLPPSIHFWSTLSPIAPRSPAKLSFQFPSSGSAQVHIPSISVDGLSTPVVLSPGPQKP
# Summary of the method: as §1
# GABPA = target: T3, GABPA (Homo sapiens, UniProt Q06546 1-454); settings: protein: recombinant; tags: N-terminal GST; dsDNA, one strand shown
# T3 sequence: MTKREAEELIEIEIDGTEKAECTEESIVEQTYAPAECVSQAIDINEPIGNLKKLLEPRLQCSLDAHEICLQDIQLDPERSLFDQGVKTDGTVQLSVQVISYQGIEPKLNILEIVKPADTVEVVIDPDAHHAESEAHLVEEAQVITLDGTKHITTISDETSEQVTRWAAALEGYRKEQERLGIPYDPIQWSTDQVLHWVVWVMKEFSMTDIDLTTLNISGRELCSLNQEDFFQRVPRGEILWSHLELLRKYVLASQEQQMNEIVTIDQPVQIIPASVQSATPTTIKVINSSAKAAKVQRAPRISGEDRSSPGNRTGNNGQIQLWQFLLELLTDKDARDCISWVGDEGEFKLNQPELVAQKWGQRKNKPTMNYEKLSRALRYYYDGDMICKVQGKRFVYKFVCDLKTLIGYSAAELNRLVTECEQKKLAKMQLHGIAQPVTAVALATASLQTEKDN
# Summary of the method: as §1
# ERG = target: T4, ERG (Homo sapiens, UniProt P11308 1-479); settings: protein: recombinant; tags: N-terminal GST; dsDNA, one strand shown
# T4 sequence: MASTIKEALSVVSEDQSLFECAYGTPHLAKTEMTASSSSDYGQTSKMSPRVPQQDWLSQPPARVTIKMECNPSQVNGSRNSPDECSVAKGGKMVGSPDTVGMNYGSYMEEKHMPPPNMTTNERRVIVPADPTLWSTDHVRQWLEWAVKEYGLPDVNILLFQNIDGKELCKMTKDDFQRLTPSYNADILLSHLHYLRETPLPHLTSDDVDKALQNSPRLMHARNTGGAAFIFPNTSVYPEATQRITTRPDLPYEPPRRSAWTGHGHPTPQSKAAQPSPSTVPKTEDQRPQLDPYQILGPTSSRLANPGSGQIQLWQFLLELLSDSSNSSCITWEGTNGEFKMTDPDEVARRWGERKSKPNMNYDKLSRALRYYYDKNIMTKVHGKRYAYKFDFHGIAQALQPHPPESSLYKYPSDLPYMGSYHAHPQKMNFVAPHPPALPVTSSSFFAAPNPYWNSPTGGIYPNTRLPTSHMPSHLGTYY
# Summary of the method: as §1
# ELF1 = ELF1 (Homo sapiens, UniProt P32519 1-619); settings: protein: recombinant; tags: N-terminal GST; dsDNA, one strand shown
# Sequence of ELF1 (P32519 whole entry): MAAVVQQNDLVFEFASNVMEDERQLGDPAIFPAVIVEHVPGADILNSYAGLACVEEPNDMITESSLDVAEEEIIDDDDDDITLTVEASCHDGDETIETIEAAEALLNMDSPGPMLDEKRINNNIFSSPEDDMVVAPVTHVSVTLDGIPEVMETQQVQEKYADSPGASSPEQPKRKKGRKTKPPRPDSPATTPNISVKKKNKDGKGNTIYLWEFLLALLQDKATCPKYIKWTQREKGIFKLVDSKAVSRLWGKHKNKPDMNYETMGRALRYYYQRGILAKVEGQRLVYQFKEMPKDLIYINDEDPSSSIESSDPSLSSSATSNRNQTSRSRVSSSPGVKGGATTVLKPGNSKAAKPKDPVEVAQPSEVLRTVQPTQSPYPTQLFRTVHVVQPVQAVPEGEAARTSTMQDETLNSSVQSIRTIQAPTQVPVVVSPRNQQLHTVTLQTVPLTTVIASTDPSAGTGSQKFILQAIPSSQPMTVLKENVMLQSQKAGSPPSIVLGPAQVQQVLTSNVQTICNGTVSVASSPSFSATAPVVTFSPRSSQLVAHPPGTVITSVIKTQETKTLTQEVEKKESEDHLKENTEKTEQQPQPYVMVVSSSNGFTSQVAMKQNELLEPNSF
# Summary of the method: as §1
# EHF = target: T5, EHF (Homo sapiens, UniProt Q9NZC4 1-300); settings: protein: recombinant; tags: N-terminal GST; dsDNA, one strand shown
# T5 sequence: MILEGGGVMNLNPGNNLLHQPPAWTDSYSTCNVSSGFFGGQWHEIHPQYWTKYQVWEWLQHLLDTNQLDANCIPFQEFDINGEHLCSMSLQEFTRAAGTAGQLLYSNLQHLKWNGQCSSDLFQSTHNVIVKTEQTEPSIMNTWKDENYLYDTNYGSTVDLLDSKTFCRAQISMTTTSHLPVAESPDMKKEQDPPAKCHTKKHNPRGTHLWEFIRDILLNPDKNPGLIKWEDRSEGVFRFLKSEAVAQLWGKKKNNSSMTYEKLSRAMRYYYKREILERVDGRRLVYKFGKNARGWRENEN
# Summary of the method: as §1
# SPI1 = SPI1 (Homo sapiens, UniProt P17947 1-270); settings: protein: recombinant; tags: N-terminal GST; dsDNA, one strand shown
# Summary of the method: as §1
# SPIB = SPIB (Homo sapiens, UniProt Q01892 1-262); settings: protein: recombinant; tags: N-terminal GST; dsDNA, one strand shown
# Sequence of SPIB (Q01892 whole entry): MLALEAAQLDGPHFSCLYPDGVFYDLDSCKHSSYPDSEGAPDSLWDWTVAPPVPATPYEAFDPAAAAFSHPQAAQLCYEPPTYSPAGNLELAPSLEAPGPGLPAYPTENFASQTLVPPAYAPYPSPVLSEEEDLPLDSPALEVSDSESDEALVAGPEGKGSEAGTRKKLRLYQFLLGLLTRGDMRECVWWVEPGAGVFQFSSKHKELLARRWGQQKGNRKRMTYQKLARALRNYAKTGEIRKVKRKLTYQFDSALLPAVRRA
# Summary of the method: as §1
# ELK3 = target: T6, ELK3 (Homo sapiens, UniProt P41970 1-407); settings: protein: recombinant; tags: N-terminal GST; dsDNA, one strand shown
# T6 sequence: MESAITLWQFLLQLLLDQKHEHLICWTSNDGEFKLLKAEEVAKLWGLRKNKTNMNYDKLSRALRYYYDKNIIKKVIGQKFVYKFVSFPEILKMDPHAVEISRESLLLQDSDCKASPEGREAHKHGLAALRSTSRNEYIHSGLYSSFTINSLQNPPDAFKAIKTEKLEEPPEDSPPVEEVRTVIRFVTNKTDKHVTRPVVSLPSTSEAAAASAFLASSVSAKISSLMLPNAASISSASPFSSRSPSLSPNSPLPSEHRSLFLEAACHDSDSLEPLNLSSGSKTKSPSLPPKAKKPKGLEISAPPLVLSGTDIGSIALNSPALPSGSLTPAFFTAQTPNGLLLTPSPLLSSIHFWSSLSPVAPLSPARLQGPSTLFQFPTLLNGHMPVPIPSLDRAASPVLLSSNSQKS
# Summary of the method: as §1
# FEV = target: T7, FEV (Homo sapiens, UniProt Q99581 1-238); settings: protein: recombinant; tags: N-terminal GST; dsDNA, one strand shown
# T7 sequence: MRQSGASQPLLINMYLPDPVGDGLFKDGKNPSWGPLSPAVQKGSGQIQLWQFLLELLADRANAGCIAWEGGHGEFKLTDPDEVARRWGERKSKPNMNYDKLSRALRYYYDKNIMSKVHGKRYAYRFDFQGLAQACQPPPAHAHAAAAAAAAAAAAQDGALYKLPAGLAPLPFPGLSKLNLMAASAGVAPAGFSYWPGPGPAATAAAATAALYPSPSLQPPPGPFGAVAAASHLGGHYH
# Summary of the method: as §1
# ETV5 = ETV5 (Homo sapiens, UniProt P41161 1-510); settings: protein: recombinant; tags: N-terminal GST; dsDNA, one strand shown
# Sequence of ETV5 (P41161 whole entry): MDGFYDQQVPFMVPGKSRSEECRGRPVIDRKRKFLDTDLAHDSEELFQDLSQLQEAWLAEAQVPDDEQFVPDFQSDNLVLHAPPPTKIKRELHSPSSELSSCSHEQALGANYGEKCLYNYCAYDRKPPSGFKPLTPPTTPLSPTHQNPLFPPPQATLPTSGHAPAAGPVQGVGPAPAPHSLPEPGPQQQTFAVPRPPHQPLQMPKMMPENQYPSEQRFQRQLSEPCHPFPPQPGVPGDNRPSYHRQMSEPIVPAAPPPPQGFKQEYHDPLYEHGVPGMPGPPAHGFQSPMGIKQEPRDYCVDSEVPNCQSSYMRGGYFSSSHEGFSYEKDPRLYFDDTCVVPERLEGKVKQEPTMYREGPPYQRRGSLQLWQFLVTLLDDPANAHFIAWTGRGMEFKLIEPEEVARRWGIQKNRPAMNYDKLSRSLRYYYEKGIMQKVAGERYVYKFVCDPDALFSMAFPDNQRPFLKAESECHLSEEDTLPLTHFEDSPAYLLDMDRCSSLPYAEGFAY
# Summary of the method: as §1
# HSF1 = HSF1 (Homo sapiens, UniProt Q00613 1-529); settings: protein: recombinant; tags: N-terminal GST; chain copies: 3; dsDNA, one strand shown
# Sequence of HSF1 (Q00613 whole entry): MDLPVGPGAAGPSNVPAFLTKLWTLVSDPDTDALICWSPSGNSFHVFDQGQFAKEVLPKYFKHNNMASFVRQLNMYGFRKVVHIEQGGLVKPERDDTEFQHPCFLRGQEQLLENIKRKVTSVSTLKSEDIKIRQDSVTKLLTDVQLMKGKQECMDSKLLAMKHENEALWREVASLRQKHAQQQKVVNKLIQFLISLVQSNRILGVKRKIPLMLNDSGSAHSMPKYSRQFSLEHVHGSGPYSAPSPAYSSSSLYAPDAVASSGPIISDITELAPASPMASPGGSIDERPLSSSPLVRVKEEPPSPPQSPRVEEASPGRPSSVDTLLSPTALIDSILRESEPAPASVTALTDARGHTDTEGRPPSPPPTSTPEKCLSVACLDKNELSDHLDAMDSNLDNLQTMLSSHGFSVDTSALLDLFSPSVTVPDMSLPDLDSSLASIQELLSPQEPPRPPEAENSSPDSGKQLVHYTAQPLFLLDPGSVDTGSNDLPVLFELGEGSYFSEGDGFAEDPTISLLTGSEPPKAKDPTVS
# Summary of the method: as §1
# SPIC = target: T8, SPIC (Homo sapiens, UniProt Q8N5J4 1-248); settings: protein: recombinant; tags: N-terminal GST; dsDNA, one strand shown
# T8 sequence: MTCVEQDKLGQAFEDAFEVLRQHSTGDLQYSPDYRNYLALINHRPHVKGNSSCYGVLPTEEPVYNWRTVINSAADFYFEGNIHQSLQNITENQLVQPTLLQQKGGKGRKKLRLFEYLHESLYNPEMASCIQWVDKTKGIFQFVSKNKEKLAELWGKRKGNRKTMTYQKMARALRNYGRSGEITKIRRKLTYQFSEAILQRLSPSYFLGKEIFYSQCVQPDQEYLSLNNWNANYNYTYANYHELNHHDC
# Summary of the method: as §1
# ELF4 = ELF4 (Homo sapiens, UniProt Q99607 1-663); settings: protein: recombinant; tags: N-terminal GST; dsDNA, one strand shown
# Sequence of ELF4 (Q99607 whole entry): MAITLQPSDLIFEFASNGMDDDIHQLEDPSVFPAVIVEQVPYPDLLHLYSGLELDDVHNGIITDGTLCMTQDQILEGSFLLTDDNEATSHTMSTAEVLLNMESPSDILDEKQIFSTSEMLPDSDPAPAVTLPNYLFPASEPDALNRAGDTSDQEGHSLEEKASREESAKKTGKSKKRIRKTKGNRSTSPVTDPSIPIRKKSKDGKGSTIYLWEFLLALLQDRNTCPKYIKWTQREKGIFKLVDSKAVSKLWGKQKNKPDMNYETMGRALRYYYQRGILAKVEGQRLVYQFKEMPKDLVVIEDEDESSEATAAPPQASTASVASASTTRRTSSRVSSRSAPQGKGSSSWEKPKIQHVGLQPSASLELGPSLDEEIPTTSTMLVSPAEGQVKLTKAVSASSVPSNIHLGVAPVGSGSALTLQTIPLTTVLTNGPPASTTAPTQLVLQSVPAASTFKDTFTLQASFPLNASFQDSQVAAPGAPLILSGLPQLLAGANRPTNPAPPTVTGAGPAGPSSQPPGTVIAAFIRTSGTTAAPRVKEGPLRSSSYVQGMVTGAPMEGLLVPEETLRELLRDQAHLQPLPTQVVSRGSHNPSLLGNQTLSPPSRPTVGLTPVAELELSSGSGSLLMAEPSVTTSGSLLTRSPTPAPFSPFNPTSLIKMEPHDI
# Summary of the method: as §1
# ELK4 = target: T9, ELK4 (Homo sapiens, UniProt P28324-2 1-405); settings: protein: recombinant; tags: N-terminal GST; dsDNA, one strand shown
# T9 sequence: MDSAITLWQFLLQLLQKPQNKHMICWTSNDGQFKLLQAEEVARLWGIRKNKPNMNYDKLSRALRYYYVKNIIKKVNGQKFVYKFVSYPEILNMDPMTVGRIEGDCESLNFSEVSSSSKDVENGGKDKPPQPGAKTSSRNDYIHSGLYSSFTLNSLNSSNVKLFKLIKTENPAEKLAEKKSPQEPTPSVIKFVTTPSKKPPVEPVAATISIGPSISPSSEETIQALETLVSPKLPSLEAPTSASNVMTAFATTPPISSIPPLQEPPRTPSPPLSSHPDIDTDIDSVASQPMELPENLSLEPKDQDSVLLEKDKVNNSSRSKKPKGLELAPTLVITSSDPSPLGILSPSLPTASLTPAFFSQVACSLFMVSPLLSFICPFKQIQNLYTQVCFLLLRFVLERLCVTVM
# Summary of the method: as §1
# ETV2 = target: T10, ETV2 (Homo sapiens, UniProt O00321 1-342); settings: protein: recombinant; tags: N-terminal GST; dsDNA, one strand shown
# T10 sequence: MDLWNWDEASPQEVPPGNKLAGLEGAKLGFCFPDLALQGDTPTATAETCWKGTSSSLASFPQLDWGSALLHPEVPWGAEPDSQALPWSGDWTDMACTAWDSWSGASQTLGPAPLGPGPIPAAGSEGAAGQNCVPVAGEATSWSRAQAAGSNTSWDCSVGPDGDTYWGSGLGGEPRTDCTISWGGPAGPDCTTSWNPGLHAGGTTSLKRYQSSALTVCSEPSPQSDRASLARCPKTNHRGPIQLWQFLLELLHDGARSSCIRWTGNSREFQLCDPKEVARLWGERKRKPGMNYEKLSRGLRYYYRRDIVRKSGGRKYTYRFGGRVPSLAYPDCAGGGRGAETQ
# Summary of the method: as §1
# ELF3 = target: T11, ELF3 (Homo sapiens, UniProt P78545 1-371); settings: protein: recombinant; tags: N-terminal GST; dsDNA, one strand shown
# T11 sequence: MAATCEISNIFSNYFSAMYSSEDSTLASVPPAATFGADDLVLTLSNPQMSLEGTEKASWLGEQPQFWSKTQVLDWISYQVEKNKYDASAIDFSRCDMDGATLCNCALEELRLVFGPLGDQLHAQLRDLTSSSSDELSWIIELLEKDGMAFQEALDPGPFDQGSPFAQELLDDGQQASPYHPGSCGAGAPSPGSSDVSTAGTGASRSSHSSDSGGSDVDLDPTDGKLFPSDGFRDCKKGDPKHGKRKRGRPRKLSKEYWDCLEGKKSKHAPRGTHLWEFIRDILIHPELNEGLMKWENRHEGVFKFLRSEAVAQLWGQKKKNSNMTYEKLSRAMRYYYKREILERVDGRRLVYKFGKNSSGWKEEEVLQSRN
# Summary of the method: as §1
# ETV1 = ETV1 (Homo sapiens, UniProt P50549 1-477); settings: protein: recombinant; tags: N-terminal GST; dsDNA, one strand shown
# Sequence of ETV1 (P50549 whole entry): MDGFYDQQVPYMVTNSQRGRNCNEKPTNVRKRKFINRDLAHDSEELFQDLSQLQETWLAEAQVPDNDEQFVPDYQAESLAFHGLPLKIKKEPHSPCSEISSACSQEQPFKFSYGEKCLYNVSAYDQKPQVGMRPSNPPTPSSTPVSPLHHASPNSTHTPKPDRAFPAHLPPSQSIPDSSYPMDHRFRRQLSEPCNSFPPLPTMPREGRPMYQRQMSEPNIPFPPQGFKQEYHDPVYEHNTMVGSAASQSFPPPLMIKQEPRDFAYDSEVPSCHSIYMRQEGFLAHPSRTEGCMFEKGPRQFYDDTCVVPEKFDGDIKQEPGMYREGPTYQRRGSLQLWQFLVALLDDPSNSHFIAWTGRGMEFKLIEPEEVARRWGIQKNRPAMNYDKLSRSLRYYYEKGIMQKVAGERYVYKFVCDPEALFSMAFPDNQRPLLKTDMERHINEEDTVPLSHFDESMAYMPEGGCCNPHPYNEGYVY
# Summary of the method: as §1
sequence,measurement,setting,value
AATGGG,binding signal,FLI1,"1.26 fold enrichment (6-mer frequency, TF over GST control)"
same,binding signal,ELK1,"1.24 fold enrichment (6-mer frequency, TF over GST control)"
same,binding signal,GABPA,"1.18 fold enrichment (6-mer frequency, TF over GST control)"
same,binding signal,ERG,"1.16 fold enrichment (6-mer frequency, TF over GST control)"
same,binding signal,ELF1,"1.2 fold enrichment (6-mer frequency, TF over GST control)"
same,binding signal,EHF,"1.29 fold enrichment (6-mer frequency, TF over GST control)"
same,binding signal,SPI1,"1.34 fold enrichment (6-mer frequency, TF over GST control)"
same,binding signal,SPIB,"1.22 fold enrichment (6-mer frequency, TF over GST control)"
same,binding signal,ELK3,"1.08 fold enrichment (6-mer frequency, TF over GST control)"
same,binding signal,FEV,"1.25 fold enrichment (6-mer frequency, TF over GST control)"
same,binding signal,ETV5,"1.28 fold enrichment (6-mer frequency, TF over GST control)"
same,binding signal,HSF1,"1.02 fold enrichment (6-mer frequency, TF over GST control)"
same,binding signal,SPIC,"1.26 fold enrichment (6-mer frequency, TF over GST control)"
same,binding signal,ELF4,"1.16 fold enrichment (6-mer frequency, TF over GST control)"
same,binding signal,ELK4,"1.27 fold enrichment (6-mer frequency, TF over GST control)"
same,binding signal,ETV2,"1.22 fold enrichment (6-mer frequency, TF over GST control)"
same,binding signal,ELF3,"1.13 fold enrichment (6-mer frequency, TF over GST control)"
same,binding signal,ETV1,"1.21 fold enrichment (6-mer frequency, TF over GST control)"
